# In all, about 310,000 compounds went through this assay and about 14,000 (4.5%) showed an effect of 50% or more. The effect is printed as a negative number. The list comes from a sample in which strong results are over-represented; it also holds similar structures and randomly drawn compounds.
# Target: human ether-à-go-go-related gene (hERG) potassium channel (human, UniProt Q12809)
# Test: primary screen, population patch clamp on CHO cells stably expressing hERG; higher = less effect of the substance
# 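Further: peak tail current of the secondary pulse compared with the same well before compound.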
# Sequence of human ether-à-go-go-related gene (hERG) potassium channel (Q12809 whole entry, looked up): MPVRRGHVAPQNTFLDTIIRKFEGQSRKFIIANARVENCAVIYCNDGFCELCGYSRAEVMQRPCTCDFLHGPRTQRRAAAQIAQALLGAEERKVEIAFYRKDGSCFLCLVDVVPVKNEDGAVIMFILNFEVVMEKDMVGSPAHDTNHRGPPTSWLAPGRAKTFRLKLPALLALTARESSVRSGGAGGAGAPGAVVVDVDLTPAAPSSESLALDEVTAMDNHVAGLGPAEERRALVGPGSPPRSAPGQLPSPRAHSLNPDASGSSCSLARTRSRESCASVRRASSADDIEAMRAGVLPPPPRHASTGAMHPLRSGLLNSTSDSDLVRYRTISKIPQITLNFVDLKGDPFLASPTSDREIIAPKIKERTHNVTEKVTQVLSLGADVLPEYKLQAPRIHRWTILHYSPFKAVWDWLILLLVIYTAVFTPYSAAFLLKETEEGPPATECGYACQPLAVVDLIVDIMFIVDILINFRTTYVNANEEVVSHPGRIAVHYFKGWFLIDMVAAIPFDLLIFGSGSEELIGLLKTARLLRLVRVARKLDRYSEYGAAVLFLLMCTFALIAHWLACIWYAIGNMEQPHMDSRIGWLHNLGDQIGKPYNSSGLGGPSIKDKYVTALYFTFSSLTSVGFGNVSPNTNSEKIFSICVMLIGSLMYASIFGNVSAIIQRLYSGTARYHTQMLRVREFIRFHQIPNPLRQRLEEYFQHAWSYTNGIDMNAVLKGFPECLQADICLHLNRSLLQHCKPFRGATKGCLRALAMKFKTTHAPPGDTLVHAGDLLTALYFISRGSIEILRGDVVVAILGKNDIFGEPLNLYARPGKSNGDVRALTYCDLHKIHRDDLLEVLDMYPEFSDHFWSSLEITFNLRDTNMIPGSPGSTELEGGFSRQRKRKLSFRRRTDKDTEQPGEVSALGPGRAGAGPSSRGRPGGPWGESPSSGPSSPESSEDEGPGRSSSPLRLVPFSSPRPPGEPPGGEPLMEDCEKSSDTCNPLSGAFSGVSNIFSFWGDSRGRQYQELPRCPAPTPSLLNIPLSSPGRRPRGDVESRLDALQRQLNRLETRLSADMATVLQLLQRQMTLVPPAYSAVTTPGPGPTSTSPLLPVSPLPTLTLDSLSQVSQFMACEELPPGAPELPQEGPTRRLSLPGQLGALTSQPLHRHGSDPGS
row,Structure (SMILES),"hERG current change (%, negative = inhibition) at 10uM"
1,Cc1cc(C)cc(OCC(O)CN2CCN(Cc3ccc4c(c3)OCO4)CC2)c1.Cl (stereo not shown),-76%
2,CC1CCN(c2nc(NCc3ccco3)nc(N)c2[N+](=O)[O-])CC1,-11.9%
3,CCOC(=O)c1sc2nc(CC(=O)OC)nc(NCC(=O)OC)c2c1C,-9.05%
4,CC(=O)c1c(C)[nH]c(C(=O)OCC(=O)C(C)(C)C)c1C,-2.38%
5,Cl.Nc1nonc1C(=O)NCCNCc1ccccc1OCc1ccccc1F,-60.5%
6,O=C(NCC1(N2CCCCC2)CCCCC1)c1ccc(NS(=O)(=O)c2ccccc2)cc1,-44.1%
7,COc1ccc(C)cc1Nc1nc(N)c2ccccc2n1.Cl,-12.8%
8,O=C(CCCn1c(=O)[nH]c2cc(Cl)ccc2c1=O)NCCCN1CCN(c2ccc(F)cc2)CC1,-64.9%
9,Cc1c(C(=O)NNC(=O)c2ccncc2)oc2ccccc12,-5.92%
10,COc1ccc(S(=O)(=O)N2CCOCC2)cc1NC(=O)CSc1ccccc1,-53.9%
11,COc1ccc(OC)c(C2(O)CSC(=Nc3cccnc3)N2Cc2ccco2)c1 (stereo not shown),-16.3%
12,Cc1cc(C)c(S(=O)(=O)NCc2ccc3c(c2)OCO3)cc1C,-6.86%
13,CN(C)/C=C1\N=C(c2ccccc2)OC1=O,3.09%
14,Cc1ccc(-c2csc(N3CCN(c4cc5c(cc4Cl)nc(-c4ccncc4)n5CCN4CCCCC4)CC3)n2)cc1,10.5%
15,CCN(CC)N=Nc1cccc(NC(C)=O)c1,0.363%
16,COCCNS(=O)(=O)c1cc(-c2nn(C)c(=O)c3ccccc23)ccc1C,-28.9%
17,COc1ccc(Cl)cc1NC(=O)COC(=O)CCCC1=NS(=O)(=O)c2ccccc2N1,21.4%
18,CC(NC(=O)c1ccccc1)c1nc2ccccc2n1Cc1ccccc1F (stereo not shown),0.996%
19,CCc1nnc2n1N=C(c1ccc(Cl)cc1)CS2,8.48%
20,O=C(CCN1CCN(c2ccccc2)CC1)NNC(=O)Cc1ccccc1Cl,5.76%
21,O=C(CN1CCCCCCC1)Nc1cc(Cl)cc(Cl)c1,1.75%
22,O=C(NCc1ccco1)C1CCN(c2nc3ccccc3n2Cc2ccccc2F)CC1,-66.2%

row,Structure (SMILES),"hERG current change (%, negative = inhibition) at 10uM"
1,O=C(COc1cccc(Cl)c1)NCc1ccccc1,18.9%
2,COc1ccc(-c2nnc(OCc3nc4ccccc4n3C)c3ccccc23)cc1,-40.2%
3,O=C(CN1CCN(Cc2ccc3c(c2)OCO3)CC1)Nc1ccc(N2CCOCC2)cc1,-6.54%
4,O=C(CNC(=O)c1ccc(OC(F)F)cc1)Nc1cccc(S(=O)(=O)N2CCCC2)c1,-70.3%
5,CCCOc1ccc(C2=CSC3=NCCN23)cc1[N+](=O)[O-],-73.6%
6,c1ccc(COCCN2CCN(CCOCc3ccccc3)CC2)cc1,-39.5%
7,O=C(O)CC1NC(=O)N(c2ccc(Cl)cc2)C1=O (stereo not shown),19.5%
8,CCOC(=O)C1(CCc2ccccc2)CCN(Cc2ccco2)CC1,-76.5%
9,CC(C)C1OC2(C)OC(=N)C1(C#N)C(C#N)(C#N)C2c1ccccc1 (stereo not shown),2.05%
10,COc1ccc(N2CCN(c3ccc(NC(=O)C4CCCCC4)cc3C#N)CC2)cc1,15.2%
11,CCOc1cccc2cc(-c3csc(NC(=O)CCC(=O)NCCCN4CCC(C)CC4)n3)c(=O)oc12,-44.6%
12,Cc1ccc(C(C)NC(=O)Cc2cccs2)c(C)c1 (stereo not shown),-9.26%
13,Cc1ccc(C2CC(c3cccc(Br)c3)Nc3nnnn32)cc1 (stereo not shown),-7.07%
14,Cc1ccccc1NC(=O)CSc1nnc(Cc2cccn2C)n1-c1ccc(F)cc1,-0.084%
15,CCn1c(SCC(=O)Nc2nnc(C)s2)nnc1-c1ccco1,-5.98%
16,COCCn1c(SCCOc2ccccc2)nc2ccccc2c1=O,-6.1%
17,Br.C=CCN1C(c2ccc(OCC)cc2)=CS/C1=C(\C#N)c1nnc2n1CCCCC2,-37.9%
18,CCC(=O)Nc1ccc(S(=O)(=O)Nc2ccc(Cl)nn2)cc1.Cl,11.7%
19,CCOc1ccc(NC(=S)NC(=O)/C=C/c2ccc(OC)cc2)c([N+](=O)[O-])c1,7.26%
20,Cc1cccc2c(N)c3c(nc12)N(C)CC3.O=C(O)C(=O)O,-23.1%
21,CCOc1ccc(S(=O)(=O)Nc2cccc(C(=O)N3CCN(C(C)=O)CC3)c2)cc1,-14.9%
22,O=C(Nc1ccccc1N1CCN(C(=O)c2ccccc2)CC1)c1ccc(Br)o1,-63.5%

row,Structure (SMILES),"hERG current change (%, negative = inhibition) at 10uM"
1,Cc1oc(-c2cccs2)nc1CN1CCC(C(=O)N2CCCC2)CC1,-11.2%
2,Cc1ccc(C(=O)N(C)CC(=O)Nc2cccc(C)c2C)o1,9.83%
3,CCN1CCN(c2nc(-c3ccncc3)nc3ccccc23)CC1,-77.8%
4,Cl.O=[N+]([O-])c1ccc(OCC(O)CNC2CCCC2)cc1 (stereo not shown),-76.2%
5,Cl.c1ccc(CCCN2CCN(CCOC(c3ccccc3)c3ccccc3)CC2)cc1,-71.8%
6,COc1ccc(Cl)cc1NC(=O)c1noc(C)c1[N+](=O)[O-],-29.5%
7,Cc1ccc(C(=O)N/C(=C\c2cccs2)C(=O)NCCc2ccccn2)cc1C,-1.92%
8,Cc1c(C(=O)N2CCOCC2)c(S(=O)(=O)N2CCN(c3ccc(Cl)cc3)CC2)c(C)n1C,-37.6%
9,COc1ccc(C(=O)NC(=S)NCc2cccnc2)cc1OC,-57.3%
10,CC(C)Nc1nc(NC(C)C)nc(OCCOC(=O)Nc2ccccc2)n1,-24.5%
11,CC(C)(C)OC(=O)N1CCC(c2c(C(=O)NC3CC3)cnn2-c2ccccc2)CC1,-22.9%
12,CCOC(=O)C1CCN(C(=O)Cn2c(=O)c3cccn3c3cccnc32)CC1,3.76%
13,CC(=O)c1cccc(CN2CCN(CC(C)C)C(CCO)C2)c1 (stereo not shown),5.29%
14,CCCCOC(=O)Nc1nc2ccc([N+](=O)[O-])cc2s1,15.1%
15,Cc1cc(C)nc(/N=C(\N)Nc2ccc(S(=O)(=O)Nc3nccc(C)n3)cc2)n1,19.8%
16,COc1ccccc1NC(=O)CSc1nc(=O)n(CCN(C)C)c2c1CCCC2,-40.4%
17,CCC(=O)Nc1ccc(C(=O)c2ccccc2)cc1,-9.96%
18,COc1ccc(C2C(C#N)=C(N)OC3=C2C(=O)CC(C)(C)C3)cc1Cn1cc([N+](=O)[O-])cn1 (stereo not shown),-6.92%
19,O=C(CSc1nc(=O)n(CCCN2CCOCC2)c2c1CCCC2)Nc1ccccc1Cl,-42.9%
20,COC(=O)CN1CCN(C(=O)c2ccco2)CC1,10%
21,CC(C)COC(=O)c1ccc(NC(=O)C2C3CCC(C3)C2C(=O)O)cc1 (stereo not shown),7.41%
22,COc1ccc(NC(=O)C(=O)NCCN2CCN(C(=O)c3ccc(C)cc3)CC2)cc1,-75.4%

row,Structure (SMILES),"hERG current change (%, negative = inhibition) at 10uM"
1,CCNC(=S)N1CCC(NC(=O)c2ccco2)CC1,6.16%
2,O=C(c1cc(-c2ccccc2)nc2ccccc12)N1CCN(c2ccccc2O)CC1,-10.9%
3,COc1ccc(OC)c(NC(=O)c2nc(-c3ccccc3)oc2C)c1,-6.31%
4,N=c1c(C(=O)NC2CCCCC2)cc2c(=O)n3ccccc3nc2n1Cc1ccco1,-77%
5,CC(=O)Nc1cccc(NC(=O)CSc2nc(=O)n(CCN3CCOCC3)c3c2CCCC3)c1,0.233%
6,Cc1noc(NS(=O)(=O)c2ccc(N/C=C/C(=O)c3ccncc3)cc2)c1C,-13%
7,CC(NC(=O)COC(=O)CCNC(=O)c1ccco1)C12CC3CC(CC(C3)C1)C2 (stereo not shown),0.656%
8,Cc1ccccc1C(=O)N1CCC(C(=O)OCc2nc(N)nc(Nc3ccccc3)n2)CC1,-33.6%
9,O=C(Nc1nc2ccccc2s1)C1CCN(S(=O)(=O)c2cc([N+](=O)[O-])ccc2Cl)CC1,10.4%
10,COc1cc(NC(=O)CCCN2C(=O)NC(C)(C)C2=O)cc(OC)c1,12.2%
11,CC1CCN(c2c(NCC3CCC(C(=O)NCCc4ccc(Cl)cc4)CC3)c(=O)c2=O)CC1 (stereo not shown),-3.81%
12,Cc1cc2c(ncn2C(C)C)c(N)c1C,-9.87%
13,Cc1[nH]c(C)c(S(=O)(=O)N2CCCCC2)c1C(=O)N1CCCCC1,4.27%
14,COc1cccc(OCCCN2CCCCC2)c1,-16.2%
15,Cc1nc(Cl)c2c(n1)NC1=C(O2)C(=O)CCC1,14.7%
16,N[C@@H](Cc1ccc(O)c(I)c1)C(=O)O,17.6%
17,O=[N+]([O-])CC(=Nc1ccc(F)cc1)N/N=C\c1oc(O)c2ccccc12,-0.338%
18,CCOC(=O)C(=O)Nc1ccc(OCc2ccccc2)cc1,20.2%
19,CCOc1ccccc1CN1CCN(Cc2cc3ccccc3[nH]2)CC1CCO (stereo not shown),-59.3%

# — PMC4336329 (PLoS ONE, 2015)
